# From PMC7862700, “An all-to-all approach to the identification of sequence-specific readers for epigenetic DNA modifications on cytosine”
# Tests used:
# Experiment in all cases: DAPPL (digital affinity profiling via proximity ligation, sequencing); 10 mM Tris-HCl pH 7.5, 50 mM NaCl, 1 mM DTT, 4% glycerol, room temperature, 30 min; GST-TFs on glutathione beads, 16-mer random dsDNA library, 0.1% formaldehyde crosslink after washing; high values mean tight binding
# Conditions in all cases: protein: recombinant; tags: N-terminal GST; dsDNA, one strand shown
# FLI1 = target: T1, FLI1 (Homo sapiens, UniProt Q01543 1-452)
# T1 sequence: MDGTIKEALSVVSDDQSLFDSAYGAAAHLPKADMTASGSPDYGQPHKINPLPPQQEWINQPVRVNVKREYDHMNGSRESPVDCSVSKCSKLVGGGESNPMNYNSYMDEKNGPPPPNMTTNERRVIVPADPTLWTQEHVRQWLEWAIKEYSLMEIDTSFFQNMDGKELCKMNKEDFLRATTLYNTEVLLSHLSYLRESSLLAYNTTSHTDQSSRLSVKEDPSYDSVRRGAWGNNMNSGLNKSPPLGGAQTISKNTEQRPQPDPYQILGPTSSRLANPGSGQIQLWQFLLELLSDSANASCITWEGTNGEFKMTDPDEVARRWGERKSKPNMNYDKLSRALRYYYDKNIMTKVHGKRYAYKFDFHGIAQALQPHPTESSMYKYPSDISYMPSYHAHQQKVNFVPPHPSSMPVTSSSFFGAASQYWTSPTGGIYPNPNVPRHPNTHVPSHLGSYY
# Method in brief: (§1)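 Each value of binding signal is a hexamer's read frequency for a factor divided by the same hexamer's frequency in the tag-only sample. Barcoded, bead-captured GST fusions of human transcription factors made in yeast were pooled with that sample and incubated with 200 nmole of a random double-stranded 16-mer DNA library in Tris/NaCl/DTT/glycerol buffer at room temperature for 30 min. Washing, 0.1% formaldehyde crosslinking, proximity ligation, PCR and Illumina NextSeq500 sequencing followed.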
# ELK1 = target: T2, ELK1 (Homo sapiens, UniProt P19419 1-428)
# T2 sequence: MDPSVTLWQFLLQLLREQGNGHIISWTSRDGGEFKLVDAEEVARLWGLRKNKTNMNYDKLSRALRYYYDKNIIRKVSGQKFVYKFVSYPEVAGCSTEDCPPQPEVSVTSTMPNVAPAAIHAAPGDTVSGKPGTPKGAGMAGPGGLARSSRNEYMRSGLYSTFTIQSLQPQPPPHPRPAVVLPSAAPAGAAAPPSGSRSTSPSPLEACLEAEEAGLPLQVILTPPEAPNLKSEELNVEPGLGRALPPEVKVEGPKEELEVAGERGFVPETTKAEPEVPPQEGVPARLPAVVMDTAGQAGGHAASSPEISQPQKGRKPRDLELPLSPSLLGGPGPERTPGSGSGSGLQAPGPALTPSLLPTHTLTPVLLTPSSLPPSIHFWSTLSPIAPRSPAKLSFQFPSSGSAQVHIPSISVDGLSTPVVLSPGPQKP
# Method in brief: as §1
# GABPA = target: T3, GABPA (Homo sapiens, UniProt Q06546 1-454)
# T3 sequence: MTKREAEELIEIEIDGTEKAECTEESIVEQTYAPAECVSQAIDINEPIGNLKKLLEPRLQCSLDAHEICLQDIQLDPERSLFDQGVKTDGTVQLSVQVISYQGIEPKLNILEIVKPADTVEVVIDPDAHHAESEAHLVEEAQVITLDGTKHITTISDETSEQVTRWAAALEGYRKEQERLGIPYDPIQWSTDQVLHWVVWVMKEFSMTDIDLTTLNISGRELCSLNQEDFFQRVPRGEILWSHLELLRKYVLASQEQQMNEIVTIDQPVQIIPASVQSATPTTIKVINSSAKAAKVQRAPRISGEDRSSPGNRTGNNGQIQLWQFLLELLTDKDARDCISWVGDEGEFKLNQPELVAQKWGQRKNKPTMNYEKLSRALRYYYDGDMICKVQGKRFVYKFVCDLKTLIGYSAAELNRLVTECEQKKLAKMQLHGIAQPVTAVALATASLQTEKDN
# Method in brief: as §1
# ERG = target: T4, ERG (Homo sapiens, UniProt P11308 1-479)
# T4 sequence: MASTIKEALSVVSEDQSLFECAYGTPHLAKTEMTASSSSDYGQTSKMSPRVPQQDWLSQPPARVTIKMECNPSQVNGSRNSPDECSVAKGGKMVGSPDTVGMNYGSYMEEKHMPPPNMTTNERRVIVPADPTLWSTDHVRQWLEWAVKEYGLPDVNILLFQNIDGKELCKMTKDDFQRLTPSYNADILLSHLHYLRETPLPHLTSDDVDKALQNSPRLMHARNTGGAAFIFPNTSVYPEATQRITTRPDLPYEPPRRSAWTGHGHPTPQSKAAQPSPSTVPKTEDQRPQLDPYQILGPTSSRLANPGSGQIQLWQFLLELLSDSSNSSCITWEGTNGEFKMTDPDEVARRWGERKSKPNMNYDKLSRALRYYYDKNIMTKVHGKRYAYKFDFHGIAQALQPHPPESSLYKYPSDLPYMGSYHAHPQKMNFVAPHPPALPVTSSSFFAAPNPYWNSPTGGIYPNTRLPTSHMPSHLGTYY
# Method in brief: as §1
# ELF1 = ELF1 (Homo sapiens, UniProt P32519 1-619)
# Sequence of ELF1 (P32519 whole entry): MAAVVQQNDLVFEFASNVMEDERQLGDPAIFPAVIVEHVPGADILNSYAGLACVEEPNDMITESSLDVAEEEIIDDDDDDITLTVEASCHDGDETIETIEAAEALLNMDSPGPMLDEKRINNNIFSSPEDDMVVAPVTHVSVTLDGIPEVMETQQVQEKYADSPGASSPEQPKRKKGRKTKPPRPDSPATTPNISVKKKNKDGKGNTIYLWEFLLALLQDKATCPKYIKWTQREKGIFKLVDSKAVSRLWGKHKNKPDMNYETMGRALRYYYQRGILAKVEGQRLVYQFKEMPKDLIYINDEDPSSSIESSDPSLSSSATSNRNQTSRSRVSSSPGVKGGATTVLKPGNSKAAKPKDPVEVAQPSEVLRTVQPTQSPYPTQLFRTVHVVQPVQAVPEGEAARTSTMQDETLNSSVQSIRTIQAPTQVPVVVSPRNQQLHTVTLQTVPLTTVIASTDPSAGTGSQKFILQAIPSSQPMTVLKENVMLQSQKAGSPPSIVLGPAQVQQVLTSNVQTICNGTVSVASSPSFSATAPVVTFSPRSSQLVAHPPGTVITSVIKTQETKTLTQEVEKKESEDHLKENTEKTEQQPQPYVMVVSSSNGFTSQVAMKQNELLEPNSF
# Method in brief: as §1
# EHF = target: T5, EHF (Homo sapiens, UniProt Q9NZC4 1-300)
# T5 sequence: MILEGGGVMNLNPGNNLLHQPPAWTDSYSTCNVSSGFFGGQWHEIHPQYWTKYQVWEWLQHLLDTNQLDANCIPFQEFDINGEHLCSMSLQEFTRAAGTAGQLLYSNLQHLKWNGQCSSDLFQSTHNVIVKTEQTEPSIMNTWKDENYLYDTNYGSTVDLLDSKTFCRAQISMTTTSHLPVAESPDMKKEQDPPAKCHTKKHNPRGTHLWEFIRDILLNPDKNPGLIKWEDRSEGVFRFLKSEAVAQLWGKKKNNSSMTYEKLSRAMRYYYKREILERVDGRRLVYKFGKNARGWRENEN
# Method in brief: as §1
# SPI1 = SPI1 (Homo sapiens, UniProt P17947 1-270)
# Method in brief: as §1
# SPIB = SPIB (Homo sapiens, UniProt Q01892 1-262)
# Sequence of SPIB (Q01892 whole entry): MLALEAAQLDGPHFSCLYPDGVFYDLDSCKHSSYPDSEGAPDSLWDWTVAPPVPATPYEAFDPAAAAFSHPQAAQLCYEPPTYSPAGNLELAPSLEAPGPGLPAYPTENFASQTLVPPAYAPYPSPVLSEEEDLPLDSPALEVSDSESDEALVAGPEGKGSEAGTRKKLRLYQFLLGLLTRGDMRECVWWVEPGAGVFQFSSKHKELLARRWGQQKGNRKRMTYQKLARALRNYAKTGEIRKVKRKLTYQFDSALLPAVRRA
# Method in brief: as §1
# ELK3 = target: T6, ELK3 (Homo sapiens, UniProt P41970 1-407)
# T6 sequence: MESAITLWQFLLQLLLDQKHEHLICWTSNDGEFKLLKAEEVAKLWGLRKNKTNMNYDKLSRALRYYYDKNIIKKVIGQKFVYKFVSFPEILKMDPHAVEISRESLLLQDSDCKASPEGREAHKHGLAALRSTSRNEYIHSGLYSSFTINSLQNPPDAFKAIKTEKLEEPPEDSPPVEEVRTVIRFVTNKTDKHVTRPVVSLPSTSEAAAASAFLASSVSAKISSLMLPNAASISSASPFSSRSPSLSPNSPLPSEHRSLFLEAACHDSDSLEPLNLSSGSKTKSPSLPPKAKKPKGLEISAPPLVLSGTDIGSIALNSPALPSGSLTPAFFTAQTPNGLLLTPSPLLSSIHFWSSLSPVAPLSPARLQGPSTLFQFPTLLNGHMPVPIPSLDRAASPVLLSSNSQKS
# Method in brief: as §1
Sequence,binding signal (FLI1),binding signal (ELK1),binding signal (GABPA),binding signal (ERG),binding signal (ELF1),binding signal (EHF),binding signal (SPI1),binding signal (SPIB),binding signal (ELK3)
TATGCC,"1.11 fold enrichment (6-mer frequency, TF over GST control)","1.27 fold enrichment (6-mer frequency, TF over GST control)","1.21 fold enrichment (6-mer frequency, TF over GST control)","1.17 fold enrichment (6-mer frequency, TF over GST control)","1.2 fold enrichment (6-mer frequency, TF over GST control)","1.18 fold enrichment (6-mer frequency, TF over GST control)","1.11 fold enrichment (6-mer frequency, TF over GST control)","1.26 fold enrichment (6-mer frequency, TF over GST control)",
AGTGTT,"1.05 fold enrichment (6-mer frequency, TF over GST control)","1.16 fold enrichment (6-mer frequency, TF over GST control)","1.14 fold enrichment (6-mer frequency, TF over GST control)","1.15 fold enrichment (6-mer frequency, TF over GST control)","1.08 fold enrichment (6-mer frequency, TF over GST control)","1.02 fold enrichment (6-mer frequency, TF over GST control)","1.32 fold enrichment (6-mer frequency, TF over GST control)","1.15 fold enrichment (6-mer frequency, TF over GST control)",
GTATCA,"1.14 fold enrichment (6-mer frequency, TF over GST control)","1.07 fold enrichment (6-mer frequency, TF over GST control)","1.18 fold enrichment (6-mer frequency, TF over GST control)","1.05 fold enrichment (6-mer frequency, TF over GST control)","1.05 fold enrichment (6-mer frequency, TF over GST control)","1.1 fold enrichment (6-mer frequency, TF over GST control)","1.06 fold enrichment (6-mer frequency, TF over GST control)","1.02 fold enrichment (6-mer frequency, TF over GST control)","1.1 fold enrichment (6-mer frequency, TF over GST control)"
GTTTGA,"1.29 fold enrichment (6-mer frequency, TF over GST control)","1.19 fold enrichment (6-mer frequency, TF over GST control)","1.36 fold enrichment (6-mer frequency, TF over GST control)","1.12 fold enrichment (6-mer frequency, TF over GST control)","1.16 fold enrichment (6-mer frequency, TF over GST control)","1.06 fold enrichment (6-mer frequency, TF over GST control)","1.23 fold enrichment (6-mer frequency, TF over GST control)","1.16 fold enrichment (6-mer frequency, TF over GST control)","1.12 fold enrichment (6-mer frequency, TF over GST control)"
AACCAT,"1.14 fold enrichment (6-mer frequency, TF over GST control)","1.17 fold enrichment (6-mer frequency, TF over GST control)","1.16 fold enrichment (6-mer frequency, TF over GST control)","1.2 fold enrichment (6-mer frequency, TF over GST control)","1.18 fold enrichment (6-mer frequency, TF over GST control)","1.22 fold enrichment (6-mer frequency, TF over GST control)","1.12 fold enrichment (6-mer frequency, TF over GST control)","1.12 fold enrichment (6-mer frequency, TF over GST control)","1.28 fold enrichment (6-mer frequency, TF over GST control)"
TCACAA,"1.18 fold enrichment (6-mer frequency, TF over GST control)","1.14 fold enrichment (6-mer frequency, TF over GST control)","1.21 fold enrichment (6-mer frequency, TF over GST control)","1.11 fold enrichment (6-mer frequency, TF over GST control)","1.23 fold enrichment (6-mer frequency, TF over GST control)","1.11 fold enrichment (6-mer frequency, TF over GST control)","1.06 fold enrichment (6-mer frequency, TF over GST control)","1.13 fold enrichment (6-mer frequency, TF over GST control)","1.17 fold enrichment (6-mer frequency, TF over GST control)"
CTCACC,"1.26 fold enrichment (6-mer frequency, TF over GST control)","1.32 fold enrichment (6-mer frequency, TF over GST control)","1.32 fold enrichment (6-mer frequency, TF over GST control)","1.13 fold enrichment (6-mer frequency, TF over GST control)","1.2 fold enrichment (6-mer frequency, TF over GST control)","1.24 fold enrichment (6-mer frequency, TF over GST control)","1.24 fold enrichment (6-mer frequency, TF over GST control)","1.34 fold enrichment (6-mer frequency, TF over GST control)","1.3 fold enrichment (6-mer frequency, TF over GST control)"
